aSyn 5UTR act: Activators working through SNCA 5'UTR binding (MLPCN) | AID 1814 | activity score, % (tested at 7.5 µM), hits read low | actives 7.1% (n = 300,000) | alpha-synuclein 5'UTR reporter, activators screen; in the data active = activity score below about -60%
Active calls of the source: *. These entries were drawn from the full list.

Results for Cc1cc(=O)[nH]c(SCCOc2ccc3c(c2)CCC3)n1 ?
aSyn 5UTR act: -107.5*

What do the screens show for `CNc1nnc(-c2cccc(N(C)C)c2)s1`?
aSyn 5UTR act: -94.2*

What do the screens show for `C/C(=N\Nc1nc(C)cc(-c2ccccc2)n1)c1cccc(N)c1`?
aSyn 5UTR act: -64.4*

How did CN(C)c1ccc(N=Cc2nc(-c3ccccc3)oc2OC(=O)c2cccc(Cl)c2)cc1 do in these assays?
aSyn 5UTR act: -145.6*

How did CC(/C=N/NC(=O)c1cccnc1)=C\c1ccco1 do in these assays?
aSyn 5UTR act: -102.9*

Results for CN(C)c1ccc(Nc2nc(N)c3ccccc3n2)cc1 ?
aSyn 5UTR act: 109.1

How did Nc1ccc2nn(-c3ccc(F)cc3)nc2c1 do in these assays?
aSyn 5UTR act: -108.3*

How did Nc1nn2cc(-c3ccccc3)nc2c2ccccc12 do in these assays?
aSyn 5UTR act: -112.3*

How did CCN1C(=O)S/C(=C\c2ccc(N3CCOCC3)cc2C)C1=O do in these assays?
aSyn 5UTR act: -147.7*

Results for Oc1cc(NCc2cccnc2)ccc1-c1nc2ccccc2o1 ?
aSyn 5UTR act: -100.0*

What do the screens show for `CC(C)c1ccc(-c2cc(C(=O)N3N=C(C(F)F)CC3(O)C(F)F)c3ccccc3n2)cc1` (stereo not given)?
aSyn 5UTR act: -166.0*

Results for C#CCN(C)CCCOc1ccc(Cl)cc1Cl ?
aSyn 5UTR act: -79.0*

How did CS(=O)(=O)c1cnc2c(-c3ccc(F)cc3)cnn2c1N do in these assays?
aSyn 5UTR act: -105.8*

How did CN(Cc1nc(-c2ccccc2)no1)C1CCOCC1 do in these assays?
aSyn 5UTR act: -98.1*

What do the screens show for `O=C(Nc1ccc(Cl)c([N+](=O)[O-])c1)c1ccc2c(c1)OCCO2`?
aSyn 5UTR act: -133.0*

How did Clc1ccc(-n2ncc3c(N4CCCC4)ncnc32)cc1 do in these assays?
aSyn 5UTR act: 92.3

What do the screens show for `O=[N+]([O-])c1ccc(-c2cn3ccccc3n2)cc1`?
aSyn 5UTR act: -147.8*

What do the screens show for `CC(C)c1ccc2c(c1)C(c1ccc(N3CCOCC3)cc1)=NNC(c1cccs1)=N2`?
aSyn 5UTR act: -103.5*

Results for CCC(=O)Nc1ccc(NC(=O)c2ccco2)cc1 ?
aSyn 5UTR act: -136.0*

How did O=C(O)Cc1sc(N/N=C\c2ccccc2)nc1-c1ccccc1 do in these assays?
aSyn 5UTR act: -255.9*

How did O=C(NCCCc1ccccc1)c1ccccc1 do in these assays?
aSyn 5UTR act: -166.6*

What do the screens show for `Cc1cc(C)c2c(N)c(C(=O)N/N=C/c3ccccc3)sc2n1`?
aSyn 5UTR act: -107.8*

How did COCc1cc(C)nc(SCC(=O)Nc2ccc3c(c2)OCO3)c1C#N do in these assays?
aSyn 5UTR act: -70.4*

How did CCOc1ccc(-c2cc(C(=O)N3CCCC3)c3ccccc3n2)cc1 do in these assays?
aSyn 5UTR act: -68.1*

What do the screens show for `Cc1cccc2c1ncc1c(=O)n(-c3ccccc3)[nH]c12`?
aSyn 5UTR act: -145.9*

Results for Cc1cc(SCC(=O)c2cc3ccccc3o2)nc2ccccc12 ?
aSyn 5UTR act: -73.2*

What do the screens show for `O=C(NCC1CCCO1)c1ccc2c3n(nc2c1)-c1ccccc1CO3` (stereo not given)?
aSyn 5UTR act: -103.0*

Results for C/C(=N\NC(=O)c1c(C)nc2ccccn12)c1ccc(C(C)(C)C)cc1 ?
aSyn 5UTR act: -98.0*

How did O=C(COc1ccc(Oc2ccccc2)cc1)NCc1cn2ccccc2n1 do in these assays?
aSyn 5UTR act: 62.4

How did COc1cc(OC)cc(C(=O)Nc2ccc(N3CCN(C(=O)c4cccs4)CC3)cc2)c1 do in these assays?
aSyn 5UTR act: -180.3*

What do the screens show for `COc1cc(Cl)ccc1OCc1cc(C(=O)N(C)CC2CCCCO2)no1` (stereo not given)?
aSyn 5UTR act: -138.9*

How did CCOc1cccc(C(=O)Nc2cccc(C(C)=O)c2)c1 do in these assays?
aSyn 5UTR act: -151.2*

Results for CCOc1ccc(NC(=O)C(=S)NC2CCCCC2)cc1 ?
aSyn 5UTR act: -192.2*

How did C=CCn1c(SCC(N)=O)nc2scc(-c3ccc(C)o3)c2c1=O do in these assays?
aSyn 5UTR act: -84.2*

What do the screens show for `CCOCC(=O)Nc1nc2ccc(OCC)cc2s1`?
aSyn 5UTR act: -73.2*

Results for CS(=O)(=O)N1N=C(c2ccc(Cl)cc2)CC1c1cccs1 (stereo not given) ?
aSyn 5UTR act: -177.8*

What do the screens show for `O=C(Nc1nnc(-c2ccco2)s1)C1CC1`?
aSyn 5UTR act: -76.3*

What do the screens show for `C=CCn1cnc2c(NCc3ccccc3)ncnc21`?
aSyn 5UTR act: -75.8*

How did O=C(CCCc1ccccc1)Nc1ccccn1 do in these assays?
aSyn 5UTR act: -110.9*

What do the screens show for `COc1cc2[nH]c(-c3ccc(C)cc3)cc(=O)c2cc1OC`?
aSyn 5UTR act: -75.5*

How did Cc1ccc(C(=O)Nc2ncccc2O)o1 do in these assays?
aSyn 5UTR act: -84.2*

What do the screens show for `CC(=O)c1ccc(OCc2cc(=O)n3ccsc3n2)cc1`?
aSyn 5UTR act: -95.3*

What do the screens show for `O=C(COc1ccccc1Cl)Nc1cc(Cl)ccc1O`?
aSyn 5UTR act: -185.1*

Results for O=C(Nc1ccc2c(c1)OCCO2)c1cccc(S(=O)(=O)N2CCOCC2)c1 ?
aSyn 5UTR act: -87.8*

How did CSc1ccc(/C=C/c2cc(=O)c3ccccc3[nH]2)cc1 do in these assays?
aSyn 5UTR act: -68.7*
